# Laboratory results as given in PubChem BioAssay.
# Inconclusive results are not listed. The source made the active and inactive calls.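 The calls were made as follows, unless noted: active = normalized viability below 100% at a tested concentration; inactive = the rest.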
# Columns and labels:
# [1] = stimulators of nuclear beta-catenin in C2C12, primary screen, imaging, WNT3A-conditioned medium, mouse C2C12, NPC library (AID 1117326; in the data active = nuclear beta-catenin stimulation mostly above about 4.2%, no sharp cut-off; inactive = mostly below about 10%); settings: stronger effect = higher value
# [2] = stimulators of insulin release from INS-1E, primary screen, cell-based, 5 mM glucose, NPC library (AID 1117329;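 active = compound raises insulin release from rat beta cells at 5 mM glucose, no numeric limit stated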); settings: rat INS-1E insulin secretion, at 10 µM, stronger effect = higher value
# [3] = growth inhibition of GSK3B-pretreated HCT116 cells – cell-based, CellTiter-Glo, 0.2 to 20 µM (AID 1117336;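 active = compounds lowering colon cancer cell viability after pretreatment blocking the GSK3B kinase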); settings: HCT116 viability after GSK3B inhibitor, at 20 µM, stronger effect = higher value
# [4] = inhibition of endothelial tube formation, primary screen, imaging, VEGF stimulated, CD31 staining, tube area, NPC library (AID 1117340;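 active = compound that reduces growth-factor-driven endothelial tube area in a mixed cell culture, no cutoff stated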); settings: VEGF-stimulated ADSC/ECFC co-culture, at 10 µM, stronger effect = higher value
# [5] = glucagon-like peptide 1 release enhancers, primary assay, NCI-H716 cell line, NPC library (AID 1117341;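 active = compound raises GLP1 secretion from the human gut endocrine cells, with no numeric limit stated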); settings: NCI-H716 cells, at 10 µM, stronger effect = higher value
# [6] = HCT116 colon cancer cell growth inhibition, primary screen, CellTiter-Glo luminescence, NPC library (AID 1117342;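 active = compounds that lower survival of HCT116 colon cancer cells in the luminescence readout, no numeric limit stated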); settings: at 20 µM (top of the series)
# [7] = CellTiter-Glo luminescent readout of SW480 viability loss, NPC library primary (AID 1117343;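 active = compounds that lower viability of the colon cancer cells in the luminescence readout, with no numeric limit stated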); settings: CellTiter-Glo luminescence; at 20 µM (top of the series) unless noted
# [8] = decreased DLD-1 cellular survival, CellTiter-Glo luminescent readout, NPC compound collection, primary HTS (AID 1117346;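 active = compounds that lower survival of DLD-1 colon cancer cells in the luminescence readout, no cutoff given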); settings: DLD-1 viability, CellTiter-Glo luminescence; at 20 µM (top of the series)
# [9] = growth inhibition of DIPG glioma cells, dose response, cell-based, SU-DIPG-XVII, MIPE5.0, CellTiter-Glo, qHTS (AID 1347060; cut-off not given, nearly all actives have AC50 up to about 26 µM;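 also: cells exposed to compound for 48 hours before viability readout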); settings: SU-DIPG-XVII viability, CellTiter-Glo ATP luminescence
# [10] = growth inhibition of DIPG glioma cells, dose response, cell-based, SU-DIPG-XIII, MIPE4.0, CellTiter-Glo, qHTS (AID 1347061; cut-off not given, nearly all actives have AC50 up to about 37 µM;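 also: cells exposed to compound for 48 hours before readout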); settings: SU-DIPG-XIII viability, CellTiter-Glo ATP luminescence
# [11] = growth inhibition of DIPG glioma cells, dose response, cell-based, JHH-DIPG-1, MIPE4.0, CellTiter-Glo, qHTS (AID 1347062; cut-off not given, nearly all actives have AC50 up to about 27 µM;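 also: cells exposed to compound for two days before readout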); settings: JHH-DIPG-1 viability, CellTiter-Glo ATP luminescence
# [12] = sensitizers of A549 cells to miR-34 induction, primary screen, imaging, A549 dox-inducible miR-34, nuclei and caspase counts (AID 1347080;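 active = compounds whose cell count with miR-34 switched on is under 0.7 times the count with it off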); settings: A549 miR-34 inducible, Hoechst nuclei count, 48 h
# [13] = ovarian cancer cell viability with rucaparib, profiling panel, oncology-focused library, rucaparib conditional (AID 1508598); settings: patient-derived ovarian cancer cells, CellTiter-Glo viability, 144 h, stronger effect = lower value
# [14] = viability rescue of complex I mutant cybrids, primary screen, cell-based, galactose medium, ATP luminescence (AID 1645843;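 active = z-score of at least 1.8 in each of two replicates, scored against plate mean and spread of sample wells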;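 also: positive z means more ATP and so rescue of galactose-driven cybrid death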); settings: complex I mutant cybrid cells, 72 h, stronger effect = higher value
# [15] = SU-DIPG-XXV glioma cell viability, MIPE5.0 library, qHTS (AID 1347068; cut-off not given, nearly all actives have IC50 up to about 30 µM;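 also: cells exposed to compound for 48 hours before viability readout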)
# [16] = survival rescue of mitochondrial mutant cells in low glucose, primary screen, MELAS cybrids, Rieske KO mouse fibroblasts, CellTiter-Glo (AID 1508586;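 active = mean z-score across replicates of 1.96 or higher in either the MELAS or the Rieske mutant cell line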;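 also: z relative to plate mean and SD of compound and empty wells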)
# [17] = stronger effect = lower value, cell number ratio, induced over uninduced
# [18] = measured here: relative caspase fold change +Dox/-Dox
# [19] = measured here: total cells with miR-34 induction, stronger effect = lower value
# [20] = measured here: total cells without miR-34 induction
# [21] = at 0.000305 µM, OCI-C5x cells, with rucaparib 10 µM, 100% = cells with rucaparib alone
# [22] = at 0.000305 µM, OCI-C5x cells, without rucaparib
# [23] = at 0.000305 µM, OCI-P5x cells, with rucaparib 20 µM, 100% = cells with rucaparib alone
# [24] = at 0.000305 µM, OCI-P5x cells, without rucaparib
# [25] = at 0.00122 µM, OCI-C5x cells, with rucaparib 10 µM, 100% = cells with rucaparib alone
# [26] = at 0.00122 µM, OCI-C5x cells, without rucaparib
# [27] = at 0.00122 µM, OCI-P5x cells, with rucaparib 20 µM, 100% = cells with rucaparib alone
# [28] = at 0.00122 µM, OCI-P5x cells, without rucaparib
# [29] = at 0.00488 µM, OCI-C5x cells, with rucaparib 10 µM, 100% = cells with rucaparib alone
# [30] = at 0.00488 µM, OCI-C5x cells, without rucaparib
# [31] = at 0.00488 µM, OCI-P5x cells, with rucaparib 20 µM, 100% = cells with rucaparib alone
# [32] = at 0.00488 µM, OCI-P5x cells, without rucaparib
# [33] = at 0.0195 µM, OCI-C5x cells, with rucaparib 10 µM, 100% = cells with rucaparib alone
# [34] = at 0.0195 µM, OCI-C5x cells, without rucaparib
# [35] = at 0.0195 µM, OCI-P5x cells, with rucaparib 20 µM, 100% = cells with rucaparib alone
# [36] = at 0.0195 µM, OCI-P5x cells, without rucaparib
# [37] = at 0.0781 µM, OCI-C5x cells, with rucaparib 10 µM, 100% = cells with rucaparib alone
# [38] = at 0.0781 µM, OCI-C5x cells, without rucaparib
# [39] = at 0.0781 µM, OCI-P5x cells, with rucaparib 20 µM, 100% = cells with rucaparib alone
# [40] = at 0.0781 µM, OCI-P5x cells, without rucaparib
# [41] = at 0.313 µM, OCI-C5x cells, with rucaparib 10 µM, 100% = cells with rucaparib alone
# [42] = at 0.313 µM, OCI-C5x cells, without rucaparib
# [43] = at 0.313 µM, OCI-P5x cells, with rucaparib 20 µM, 100% = cells with rucaparib alone
# [44] = at 0.313 µM, OCI-P5x cells, without rucaparib
# [45] = at 1.25 µM, OCI-C5x cells, with rucaparib 10 µM, 100% = cells with rucaparib alone
# [46] = at 1.25 µM, OCI-C5x cells, without rucaparib
# [47] = at 1.25 µM, OCI-P5x cells, with rucaparib 20 µM, 100% = cells with rucaparib alone
# [48] = at 1.25 µM, OCI-P5x cells, without rucaparib
# [49] = at 5 µM, OCI-C5x cells, with rucaparib 10 µM, 100% = cells with rucaparib alone
# [50] = at 5 µM, OCI-C5x cells, without rucaparib
# [51] = at 5 µM, OCI-P5x cells, with rucaparib 20 µM, 100% = cells with rucaparib alone
# [52] = at 5 µM, OCI-P5x cells, without rucaparib
compound,measurement,setting,value
CCN(CC)CCNC(=O)c1c(C)[nH]c(/C=C2\C(=O)Nc3ccc(F)cc32)c1C,nuclear beta-catenin stimulation,[1]; at 10 µM,0.3% (inactive)
same,nuclear beta-catenin stimulation,"[1]; stimulation, at 2 µM",-2%
same,insulin secretion stimulation,[2],47.3% (active)
same,viability decrease,[3],108% (active)
same,tube area decrease,[4],103% (active)
same,GLP1 secretion stimulation,[5],18.2% (inactive)
same,inhibition of viability,[6],110% (active)
same,viability decrease (inhibition),[7],127% (active)
same,viability decrease (inhibition),[8],93.4% (active)
same,AC50,[9],7.42 µM (active)
same,AC50,[10],38.2 µM (active)
same,AC50,[11],10.8 µM (active)
same,fold change,[12]; [17],0.916 (inactive)
same,fold change,[12]; [18],1.17
same,cell count,[12]; [19],715
same,cell count,[12]; [20],780
same,viability,[13]; [21],110% (inactive)
same,viability,[13]; [22],107% (inactive)
same,viability,[13]; [23],84% (active)
same,viability,[13]; [24],93.8% (active)
same,viability,[13]; [25],114% (inactive)
same,viability,[13]; [26],102% (inactive)
same,viability,[13]; [27],98.6% (active)
same,viability,[13]; [28],88.3% (active)
same,viability,[13]; [29],113% (inactive)
same,viability,[13]; [30],108% (inactive)
same,viability,[13]; [31],96.3% (active)
same,viability,[13]; [32],97.4% (active)
same,viability,[13]; [33],115% (inactive)
same,viability,[13]; [34],99.1% (active)
same,viability,[13]; [35],98.7% (active)
same,viability,[13]; [36],95.9% (active)
same,viability,[13]; [37],118% (inactive)
same,viability,[13]; [38],111% (inactive)
same,viability,[13]; [39],95% (active)
same,viability,[13]; [40],99.9% (active)
same,viability,[13]; [41],123% (inactive)
same,viability,[13]; [42],113% (inactive)
same,viability,[13]; [43],93.2% (active)
same,viability,[13]; [44],99.5% (active)
same,viability,[13]; [45],126% (inactive)
same,viability,[13]; [46],117% (inactive)
same,viability,[13]; [47],89.1% (active)
same,viability,[13]; [48],104% (inactive)
same,viability,[13]; [49],60.6% (active)
same,viability,[13]; [50],21.7% (active)
same,viability,[13]; [51],1.9% (active)
same,viability,[13]; [52],12.8% (active)
same,z-score,[14],-1 (inactive)
O=C(NOCC1CC1)c1ccc(F)c(F)c1Nc1ccc(I)cc1Cl,nuclear beta-catenin stimulation,[1]; at 10 µM,1.5% (inactive)
same,nuclear beta-catenin stimulation,"[1]; stimulation, at 2 µM",1.7%
same,insulin secretion stimulation,[2],-0.4% (inactive)
same,viability decrease,[3],43.3% (inactive)
same,tube area decrease,[4],104% (active)
same,GLP1 secretion stimulation,[5],9.6% (inactive)
same,inhibition of viability,[6],87.4% (active)
same,viability decrease (inhibition),[7],133% (active)
same,viability decrease (inhibition),[8],92.4% (active)
same,AC50,[9],2.35 µM (active)
same,AC50,[10],11.8 µM (active)
same,AC50,[11],16.6 µM (active)
same,IC50,[15],13.2 µM (active)
same,fold change,[12]; [17],1.1 (inactive)
same,fold change,[12]; [18],0.574
same,cell count,[12]; [19],3240
same,cell count,[12]; [20],2940
same,z-score,"[16]; MELAS cybrid survival, CellTiter-Glo 48 h, stronger effect = higher value",-0.582 (inactive)
same,z-score,"[16]; Rieske KO mouse fibroblast survival, CellTiter-Glo 72 h",0.299
same,viability,[13]; [21],116% (inactive)
same,viability,[13]; [22],119% (inactive)
same,viability,[13]; [23],142% (inactive)
same,viability,[13]; [24],100% (inactive)
same,viability,[13]; [25],112% (inactive)
same,viability,[13]; [26],120% (inactive)
same,viability,[13]; [27],135% (inactive)
same,viability,[13]; [28],109% (inactive)
same,viability,[13]; [29],123% (inactive)
same,viability,[13]; [30],118% (inactive)
same,viability,[13]; [31],126% (inactive)
same,viability,[13]; [32],97.9% (active)
same,viability,[13]; [33],115% (inactive)
same,viability,[13]; [34],127% (inactive)
same,viability,[13]; [35],122% (inactive)
same,viability,[13]; [36],107% (inactive)
same,viability,[13]; [37],121% (inactive)
same,viability,[13]; [38],111% (inactive)
same,viability,[13]; [39],124% (inactive)
same,viability,[13]; [40],110% (inactive)
same,viability,[13]; [41],121% (inactive)
same,viability,[13]; [42],119% (inactive)
same,viability,[13]; [43],106% (inactive)
same,viability,[13]; [44],92.7% (active)
same,viability,[13]; [45],104% (inactive)
same,viability,[13]; [46],117% (inactive)
same,viability,[13]; [47],87.2% (active)
same,viability,[13]; [48],90.5% (active)
same,viability,[13]; [49],87.6% (active)
same,viability,[13]; [50],116% (inactive)
same,viability,[13]; [51],61% (active)
same,viability,[13]; [52],63.3% (active)
